# Source: PubChem (National Center for Advancing Translational Sciences (NCATS))
# Compounds with a hit are over-represented: about 21% of the library has one in this group of screens.
# Gal4-VP16 FLuc: Gal4-VP16 reporter inhibition counter-screen. Drosophila S2 Gal4-VP16 UAS-luciferase, luminescence, 20 h. Potency, µM (series often up to 53.6 µM), usual class: inhibitors. AID 2546. 310,000 compounds, 3.5% hits;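 note: Gal4-VP16 expression switched on by copper sulfate through the metallothionein promoter; nearly all actives have a fitted effect of over 50% in size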
# RORgamma inh: ROR gamma (mouse) transcription inhibition; P51450; Drosophila S2 Gal4-RORgamma UAS-luciferase reporter, 20 h; Potency, µM (series often up to 53.6 µM), actives largely listed as inhibitors; 310,000 compounds, 5.4% hits; AID 2551; note: nearly all actives have a fitted effect of over 60% in size
# Target sequence (P51450 whole entry, looked up, the tested form may be a part): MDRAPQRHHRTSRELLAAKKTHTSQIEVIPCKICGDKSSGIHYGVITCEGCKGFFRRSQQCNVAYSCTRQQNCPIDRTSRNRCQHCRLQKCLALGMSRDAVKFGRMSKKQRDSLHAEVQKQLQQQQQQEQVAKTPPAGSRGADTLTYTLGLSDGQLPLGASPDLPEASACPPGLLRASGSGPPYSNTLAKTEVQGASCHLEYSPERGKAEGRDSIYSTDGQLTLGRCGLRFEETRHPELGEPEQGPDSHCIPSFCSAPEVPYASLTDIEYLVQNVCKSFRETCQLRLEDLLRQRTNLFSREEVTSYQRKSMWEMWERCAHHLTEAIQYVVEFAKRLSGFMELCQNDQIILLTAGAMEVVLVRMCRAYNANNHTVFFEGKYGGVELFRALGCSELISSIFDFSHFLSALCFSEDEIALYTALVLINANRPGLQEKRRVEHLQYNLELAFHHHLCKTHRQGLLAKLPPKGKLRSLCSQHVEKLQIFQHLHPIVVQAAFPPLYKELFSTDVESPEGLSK
#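 Luminescence from a UAS-regulated Photinus luciferase reporter in stably transfected Drosophila Schneider cells is measured; decreased signal marks ROR gamma inhibition. Fusion expression is induced by 700 uM copper sulfate for 20 hr.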
# DT40 TDP1 no CPT: qHTS for Inhibitors of human tyrosyl-DNA phosphodiesterase 1 (TDP1): qHTS in cells in absence of CPT; 420,000 compounds, 15% hits; DT40 Tdp1-/- hTDP1 cells, no CPT, ATP luminescence, 48 h; Potency, µM (series often up to 46.2 µM), most hits filed as inhibitors; note: nearly all actives have a fitted effect of over 55% in size
#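 Growth of hTDP1-complemented DT40 Tdp1-knockout cells is measured by ATP luminescence after at least 48 hr compound exposure at 37 °C, with DMSO substituting for the 20 nM CPT used in the parallel screen.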
# IL-1B inflam inh: blocks inflammasome-driven IL-1 beta release | THP-1 LPS/ATP IL-1B secretion, AlphaLISA, 16 h; stronger effect = lower value | activity change, % at 57.5 µM | 360,000 compounds, 4.7% hits; in the data active = activity change below about -50%; inconclusive = mostly about -30% to -49%
#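 Secreted IL-1B measured by AlphaLISA bead assay after 16 h compound exposure of THP-1 cells; compounds (final up to 57.5 uM) added 1 h before LPS (250 ng/mL) and ATP (1.25 mM) stimulation; lower signal means less secretion.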
# TDP1 cell CPT: growth inhibition of DT40 Tdp1-/-;hTDP1 cells with camptothecin (screen for TDP1 inhibitors) | 420,000 compounds, 12% hits | chicken DT40 Tdp1-/-;hTDP1 cells + 20 nM CPT, ATP luminescence, 48 h | Potency, µM (highest dose often 46.2 µM), most hits filed as inhibitors | AID 686979; note: nearly all actives have a fitted effect of over 55% in size
#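 Chicken DT40 Tdp1-/- cells stably complemented with human TDP1 were seeded at 400 cells/well in medium containing 20 nM camptothecin, exposed to pin-transferred compounds, and grown at 37 °C for at least 48 hr. Viability was read as ATP luminescence.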
# ELG1 DNA repair: ELG1-dependent DNA repair inhibition | 330,000 compounds, 2.3% hits | AID 504467 | Potency, µM (top dose mostly 46.1 µM), actives largely listed as inhibitors | HEK293T ELG1-luciferase reporter, luminescence, 16 h; DNA damage induced by 5-fluorouridine; note: nearly all actives have a fitted effect of over 55% in size
#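 Quantitative HTS, concentration-response format. 2,000 cells/well co-treated with 5-fluorouridine and compound, 16 hr in 5% CO2 at 37 °C; ONE-Glo luminescence read after 30 min.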
# Numbers stand for hits; n = inactive; u = inconclusive; x = no result shown; [ ] = another dose, or the depositor's remark. Unless noted, calls come from the whole dose curve; as a rule, active = well fitted curve in the direction sought with a large enough effect; inconclusive = small, poorly fitted or top-dose-only effect, or another doubt; inactive = no such curve, though single readings can be large; an effect the other way counts as inactive or inconclusive.
SMILES,Gal4-VP16 FLuc,RORgamma inh,DT40 TDP1 no CPT,IL-1B inflam inh,TDP1 cell CPT,ELG1 DNA repair
Cc1c(C)n(Cc2ccccc2)c2ccc(C(=O)NCc3ccco3)cc12,x,x,16.4µM,x,u,x
Cc1ccc(S(=O)(=O)NCC(=O)NCC(=O)OCC(=O)N2CC(=O)Nc3ccccc32)cc1C,n,n,u,n,u,n
COc1ccc(CCNC(=O)c2cn(C)c3ccc(S(=O)(=O)N4CCOCC4)cc3c2=O)cc1OC,u,n,n,u,u,n
CCOC(=O)[C@]12CCC=C1N(CCC1=CCCCC1)C(=O)[C@H](CC(=O)N1CCOCC1)C2,x,x,u,n,u,x
COC(=O)c1ccc(N2CCN(c3ccccc3)CC2)c(NC(=O)C2CC2)c1,n,n,16µM,n,21µM,u
S=c1[nH]nc(-c2ccccc2Cl)n1CC1CCCO1 (stereo unspecified),n,n,n,n,n,n
Cn1cccc1CN1CCC[C@]2(N[C@H](c3ccccc3)[C@@H]3C(=O)N(Cc4ccccc4)C(=O)[C@@H]32)C1=O,x,x,u,n,u,x
COc1ccc(-c2cc(C(=O)OCC(=O)N(C)C3CCS(=O)(=O)C3)c3ccccc3n2)cc1OC (stereo unspecified),n,n,u,-62,u,n
Cc1ccc(S(=O)(=O)Nc2ccc(-c3nc4cc(NS(=O)(=O)c5ccc(C)cc5)ccc4o3)cc2)cc1,u,n,x,x,x,u
COc1ccc(C=CC(=O)c2ccc3cc(OC)c(OC)cc3c2)cc1OC,x,x,5.8µM,-98,u,x
Oc1ccc(NCc2ccc(OCc3ccccc3)cc2)cc1,n,u,12µM,n,6.5µM,u
CCN(CCNC(=O)CCCn1nc(C)n2c(cc3sccc32)c1=O)c1ccccc1,n,n,23µM,n,15µM,u
COc1ccc(-c2nc3cnc(N4CCNCC4)nc3n(CCc3ccccc3)c2=O)cc1,n,n,21µM,x,u,x
Cc1cc(OCC(=O)Nc2ccc(N3CCN(C(=O)c4ccco4)CC3)cc2)cc(C)c1Cl,n,n,10µM,n,9.2µM,u
Cc1cc(C)cc(NC(=S)NCc2ccc3c(c2)OCO3)c1,x,x,u,n,u,x
CCOC(=O)c1c(C)[nH]c(C(=O)OCC(=O)Nc2cc(C)ccc2OC)c1C,n,n,4.1µM,n,2.6µM,n
COc1ccccc1-c1noc(-c2ccc(NCC3CCCO3)c([N+](=O)[O-])c2)n1 (stereo unspecified),x,x,8.2µM,x,18.4µM,x
Cc1cc(C(F)F)n2nc(C(=O)Nc3cc(Cl)ccc3C)nc2n1,x,x,n,x,n,x
CCCOc1ccccc1N/C(=N\S(=O)(=O)c1ccc(C)cc1)Nc1nc(C)cc(C)n1,x,x,15µM,n,u,x
COc1ccc(/C=N/NC(=O)c2ccoc2C)cc1COc1c(C)cccc1C,u,11µM,15µM,n,12µM,u
Cc1cccc(N2CCN(C(=O)C3CCN(S(=O)(=O)N4CCOCC4)CC3)CC2C)c1 (stereo unspecified),n,n,21µM,n,18µM,u
COc1ccc(-n2c(N)c(C#N)c3ccc([N+](=O)[O-])cc3c2=O)cc1,n,n,n,n,n,u
Cc1ccc(C(=O)OCC(=O)NCc2ccco2)cc1,n,n,n,n,n,n
N=c1sc2ccccc2n1-c1ccccc1,n,n,25.9µM,n,u,n
CC(=O)Nc1ccc(NC(=O)COC(=O)c2ccc(S(=O)(=O)N(C)c3ccccc3)cc2)cc1,x,x,n,n,n,x
SMILES,Gal4-VP16 FLuc,RORgamma inh,DT40 TDP1 no CPT,IL-1B inflam inh,TDP1 cell CPT,ELG1 DNA repair
CCOc1cc(C(=O)N2CCC(c3ccncc3)CC2)cc(OCC)c1OCC,x,x,n,x,n,x
CC1Cc2ccccc2N1C(=O)CSc1nc2ccccc2s1 (stereo unspecified),n,n,u,n,u,n
CN(CC(=O)Nc1ccccc1Cl)C(=O)Cn1cnc2ccc(Cl)cc2c1=O,x,x,n,n,n,n
Cc1ccc(N=Nc2c(O)c3ccccc3[nH]c2=O)c(S(=O)(=O)N(C)C)c1,n,n,x,x,x,n
COc1ccc(NC(=O)COC(=O)c2ccc(OCc3ccc(Cl)cc3Cl)c(OC)c2)c(OC)c1,n,n,u,n,u,n
COc1ccccc1NC(=O)c1cc(S(=O)(=O)NCc2ccccc2)ccc1F,n,u,u,n,u,16µM
CC1=C(c2ccccc2)C(O)(c2ccccc2)C(C)C1=O (stereo unspecified),x,x,16µM,n,16µM,x
CC(C)C[C@@H](NC(=O)[C@H](Cc1ccccc1)NC(=O)c1cnccn1)B(O)O,u,0.0079µM,x,x,x,x
COc1cc(OC)cc(C2=Cc3ccccc3C(CC(C)=O)N2c2ccc(C#CC3(O)CCCCC3)cc2)c1 (stereo unspecified),x,x,u,n,u,x
NCCCC[C@H](NC(=O)[C@@H]1CCCN1C(=O)[C@@H]1CSSC[C@H](N)C(=O)N[C@@H](Cc2ccc(O)cc2)C(=O)N[C@@H](Cc2ccccc2)C(=O)N[C@@H](CCC(N)=O)C(=O)N[C@@H](CC(N)=O)C(=O)N1)C(=O)NCC(N)=O,x,x,n,x,n,x
Cc1c(C(=O)Nc2ccncc2)oc2ccccc12,n,n,21µM,n,21µM,u
CC(C)(C)OC(=O)NCCCC[C@H](NC(=O)c1nc[nH]c1C(=O)NCc1ccc(CNC(=O)OC(C)(C)C)cc1)C(=O)OC(C)(C)C,n,u,16µM,n,u,u
Cc1cc(-c2ccnc(-n3ncc(C(=O)NCC4COCCO4)c3C3CC3)n2)c(C)s1 (stereo unspecified),x,x,6.51µM,x,9.2µM,x
C=CCN(CC=C)c1nc2ccccc2nc1C(C#N)C(=O)OCCOC (stereo unspecified),n,n,u,u,21µM,n
Cc1ccc(N2CC(NC(=O)C(=O)c3c[nH]c4ccccc34)CC2=O)cc1 (stereo unspecified),x,x,n,x,n,x
CC(=O)OCCCNc1cc(Sc2ccc(C)cc2)c2nonc2c1[N+](=O)[O-],u,n,3.3µM,-51,2.9µM,u
COc1ccc(C2C(=O)N(C3CCCCC3)CC(=O)N2CCc2ccc(OC)c(OC)c2)cc1 (stereo unspecified),x,x,u,x,n,x
CCOc1ccccc1NC(=O)NC(C)c1ccc2c(c1)OCO2 (stereo unspecified),n,n,x,x,x,n
COCCN(C(=O)COC(=O)CNC(=O)c1cccs1)c1c(N)n(Cc2ccccc2)c(=O)[nH]c1=O,x,x,n,n,n,n
COCc1nnc(NC(=O)c2ccc(OC)cc2OC)s1,n,n,n,n,n,u
CCNC(=O)C1(C)CCN(C(=O)c2cccs2)C1 (stereo unspecified),x,x,n,n,n,x
Cc1cc(OCC(=O)N(C(C)C)C(C)C)ccc1Cl,u,1.6µM,n,n,n,n
Cc1ccc(-n2ncc3c(N4CCCCCC4)ncnc32)cc1Cl,x,x,n,x,n,x
O=C(CN1C(=O)CCc2cc(S(=O)(=O)N3CCOCC3)ccc21)NCc1ccccc1,x,x,n,x,n,x
O=C(NCCc1ccc(Cl)cc1)c1cnc2sc(N3CCCCC3)nn2c1=O,x,x,n,x,n,x
CC1CC(C)CN(C(=O)c2cc(-c3ccccn3)nc3ccccc23)C1 (stereo unspecified),n,n,n,n,u,n
